High-throughput results (PubChem BioAssay)
TGFb SMAD3 inh – qHTS for Inhibitors of TGF-b; Potency, µM (highest dose often 46.1 µM), without a hit: at the top dose activity, negative = inhibition, hits mostly inhibitors; HepG2 CAGA-GFP TGF-b/SMAD3 reporter, GFP fluorescence, 18 h; TGF-beta stimulated, 500 pg/mL final; 1.2% of 410,000 active; also: potency is read from the fitted curve at half-maximal effect; % is scaled to controls: 0 for no effect and ±100 for the full control effect; nearly all actives have a fitted effect of over 65% in size
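GFP signal (ex488/em500-530) from TGF-beta-stimulated HEPG2 CAGA-GFP cells, 500 pg/mL final, 18 h at 37 degrees C in DMEM plus 1% FBS, normalized to unstimulated and DMSO-stimulated controls.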
ATXN viability – Viability Counterscreen for Primary qHTS for Inhibitors of ATXN expression | S2 cells (HEK-293 line with an ATXN2-luciferase reporter) viability, CellTiter-Fluor protease fluorescence, 24 h | Potency, µM (titrated, usually from 56.7 µM), usual class: cytotoxic | 0.49% of 400,000 active | AID 651635, 2014; also: potency is read from the fitted curve at half-maximal effect; nearly all actives have a fitted effect of over 40% in size
DRD3 agonist – qHTS of D3 Dopamine Receptor Agonist: qHTS; D3R DiscoveRx beta-arrestin cells, luminescence, 90 min; D(3) dopamine receptor (Homo sapiens), P35462; 0.58% of 410,000 active; max activation, %; AID 652048, 2013; in the data active = max activation above about 30%; also: 0% is about no effect
Target sequence (P35462 whole entry, looked up): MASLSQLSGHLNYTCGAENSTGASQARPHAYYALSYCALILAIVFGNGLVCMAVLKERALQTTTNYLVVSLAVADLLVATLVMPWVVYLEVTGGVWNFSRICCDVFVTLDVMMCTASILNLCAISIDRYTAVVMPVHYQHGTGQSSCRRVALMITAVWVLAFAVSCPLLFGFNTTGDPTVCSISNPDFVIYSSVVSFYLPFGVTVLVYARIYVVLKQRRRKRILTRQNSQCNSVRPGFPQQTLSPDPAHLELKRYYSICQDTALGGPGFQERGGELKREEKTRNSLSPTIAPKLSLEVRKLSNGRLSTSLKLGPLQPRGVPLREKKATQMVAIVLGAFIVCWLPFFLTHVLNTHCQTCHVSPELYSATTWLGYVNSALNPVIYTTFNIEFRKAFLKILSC
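Agonist-mode cell screen: cells plated at 1500/well and incubated overnight at 37 °C, then exposed to library compounds for 90 min at 37 °C. Detection reagent was added for 30–60 min at room temperature, and luminescence was read.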
HepG2 tox – qHTS for Inhibitors of TGF-b: Cytotox Counterscreen; HepG2 CAGA-GFP viability, ATP luminescence, 18 h; Potency, µM (highest dose often 46.1 µM), for inactives: at the top dose activity change, negative = cytotoxicity, most hits filed as cytotoxic; 0.76% of 410,000 active; also: potency is read from the fitted curve at half-maximal effect
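HepG2 CAGA-GFP cells (1000/well, DMEM with 1% FBS) received compound, then TGF-beta at 500 pg/mL final, and were incubated 18 hours at 37 degrees C. Viability was read by CellTiter-Glo luminescence. Media-only wells were set as complete cell-killing and DMSO as no toxicity.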
D3 antag – qHTS of D3 Dopamine Receptor Antagonist: qHTS. D3R cells, DiscoveRx beta-arrestin luminescence, antagonist mode; stronger effect = lower value. 2.5% of 360,000 active. max response, negative = inhibition, %. AID 652054, 2013. D(3) dopamine receptor (Homo sapiens), P35462; in the data active = max response below about -50%; inconclusive = no clear call, values can overlap the other calls; also: % is scaled to controls: 0 for no effect and ±100 for the full control effect
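Cells plated overnight at 1500 cells/well, then exposed to library compounds with dopamine controls for 90 minutes at 37 degrees C. DiscoveRx reagent added for 30–60 minutes at room temperature; luminescence read, quantitative HTS format.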
ATXN2 expr inh – Primary qHTS for Inhibitors of ATXN expression | 0.72% of 360,000 active | Potency, µM (series often up to 57 µM), inactives show top-dose activity change, negative = inhibition, most hits filed as inhibitors | HEK-293 ATXN2-luciferase reporter, luminescence, 24 h; also: potency is read from the fitted curve at half-maximal effect; % is scaled to controls: 0 for no effect and ±100 for the full control effect; nearly all actives have a fitted effect of over 55% in size
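qHTS (up to 57 uM final) was run with 24 h compound exposure of reporter cells at 37 °C. Each well was multiplexed: SteadyGlo luminescence measured ATXN2-luciferase expression after a fluorogenic Gly-Phe-AFC viability readout (25 uM final).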
* marks the source's active call; other numbers are inactive results; i = inactive; ? = inconclusive; nt = no result shown; ! = not confirmed by another sample. The list is not random: actives were taken first. Their share in the collection is about 4.7%. Unless noted, calls follow the shape of the dose curve; as a rule, active = well fitted curve in the direction sought with a large enough effect; inconclusive = small, poorly fitted or top-dose-only effect, or another doubt; inactive = no such curve, though single readings can be large; an effect the other way counts as inactive or inconclusive.

SMILES	TGFb SMAD3 inh	ATXN viability	DRD3 agonist	HepG2 tox	D3 antag	ATXN2 expr inh
CCOC(=O)C(=O)c1csc(NC=O)n1	nt	i	nt	nt	nt	12%
COc1ccc(C)c2sc(N3CCN(C(=O)c4ccco4)CC3)nc12	-23%	i	1	-17%	nt	-14%
Cc1ccc(NC(=O)Cn2c(=O)n(Cc3nc(-c4ccccc4)no3)c(=O)c3ccccc32)c(C)c1	?	nt	2	9%	nt	nt
COC(=O)[C@@]12CCCCN1[C@H](c1ccc(-c3ccc(Cl)c(Cl)c3)c(OC)c1)[C@@H]1C(=O)N(C)C(=O)[C@@H]12	4%	i	41*	-7%	-23	1%
Cc1cc(OCC(=O)NC2CCN(Cc3ccccc3)CC2)c2c(C)cc(=O)oc2c1	-2%	i	-20	4%	-63*	2%
CN(C)S(=O)(=O)N(CC(=O)N1CCOCC1)c1ccccc1	1%	i	-7	-4%	-52*	7%
CCOC(=O)c1c(-c2ccc(C)cc2)csc1NC(=O)c1cccc(N2C(=O)CCC2=O)c1	13%	i	5	-1%	7	-12%
COc1cccc(NC(=O)CSc2cc(C)[nH]c(=O)n2)c1	-5%	i	3	4%	nt	-1%
CCCc1nc(SCC(=O)N2CCc3ccccc3C2)c2ccccc2n1	1%	i	17	-6%	15	?
Cc1ccc2nc3c(c(Nc4ccc(C)c(C)c4)c2c1)CCC3	?	18µM*	-22	-28%	nt	?
COc1ccc(NC(=O)c2oc3ccccc3c2NC(=O)Cc2coc3ccc(C)cc23)cc1	3%	i	9	-55%	nt	28%
CCOc1ccc(NC(=O)CSc2oc(-c3ccccc3)nc2S(=O)(=O)c2ccc(Cl)cc2)cc1	-22%	nt	14	-4%	nt	nt
Cc1ccc(NC(=O)Cn2cc3c(n2)CCCC3)cc1Cl	-7%	i	-15	0%	nt	-4%
CC(C)N1CCc2c(sc(NC(=O)c3nc4ccccc4s3)c2C(N)=O)C1	1%	i	6	-31%	-19	-8%
CCCCCCCn1c2c(c(=N)c3c1CCC3)CCCC2	?	?	6	-12%	-7	1.9µM*
O=C(Cn1c(=O)oc2ccccc21)NCc1cccc(Cl)c1	14%	i	-8	7%	nt	8%
CCCOc1ccc(Oc2nc(NCC(C)C)nc(N3CCOCC3)n2)nn1	-23%	nt	13	-7%	nt	nt
c1ccc(CNc2nc(-c3cccnc3)nc3ccccc23)cc1	-8%	i	0	-40%	6	nt
O=C(N/N=C/c1ccc(Cl)c([N+](=O)[O-])c1)c1cc(-c2ccc3c4c(cccc24)CC3)n[nH]1	?	i	-15	-66%	-58*	4%
COc1cc(NC(=O)C2=C(C)Nc3nnnn3C2c2ccc(SC)cc2)c(OC)cc1Cl (stereo unspecified)	-2%	i	-1	-5%	nt	8%
COc1cccc(C(C(=O)NCc2ccco2)N(C(=O)Cn2nnc3ccccc32)C2CC2)c1OC (stereo unspecified)	0%	i	1	2%	-53*	3%
COc1cc(OC)c(/C=C2\SC(=O)N(CC(=O)Nc3ccccc3F)C2=O)c(OC)c1	1%	i	-6	-78%	-12	nt
Cc1occc1-c1nnc(SCC(=O)c2ccc(Cl)cc2)n1C	-7%	i	-12	-15%	-56*	1%
Fc1cccc(NC(=S)N2CCN(c3ccccn3)CC2)c1	-4%	i	-5	2%	-9	1%
CCN1CCN(C(=O)c2ccccc2N(Cc2ccccc2)S(=O)(=O)c2ccc(C)cc2)CC1	?	i	-3	-31%	-52*	-4%
SMILES	TGFb SMAD3 inh	ATXN viability	DRD3 agonist	HepG2 tox	D3 antag	ATXN2 expr inh
CCOC(=O)[C@]12Cc3c(cc(OC)c(OC)c3OC)[C@H]1N(C1CCCCC1)C(=O)c1cc(OC)ccc12	nt	14µM*	-4	nt	6	?
COCc1c(C(=O)N2CCN(c3ccccc3)CC2)cnn1-c1nccc(-c2ccco2)n1	nt	i	nt	nt	nt	nt
COc1ccc(-c2cc(=O)c3cc(F)ccc3[nH]2)cc1	12%	i	-7	5%	8	23%
COc1cc(NS(=O)(=O)c2cc(Br)cc3c2N(C(=O)C2CC2)CC3)cc(OC)c1	2.2µM*	nt	2	-23%	nt	nt
CCC(=O)Nc1cc2c(cc1Cl)-c1ccccc1C2	17%	i	-3	13µM*	0	45%
CC(C)(C)NC(=O)NC(=O)C[n+]1ccc(Cc2ccc([N+](=O)[O-])cc2)cc1	-2%	i	19	3.2µM*	2	-27%
COc1cccc(C(=O)NC2CCCN(C3Cc4ccccc4C3)C2)c1OC (stereo unspecified)	-29%	i	-3	-15%	-93*	5%
COc1ccc(-c2ccc(C(=O)NCc3ccc(N4CCN(C)CC4)cc3)c3occc23)c(C)c1	?	25µM*	-23	11µM*	-7	?
CC(C)(C)c1ccc(C(=O)CC(Sc2ccc(Cl)cc2)C(=O)O)cc1 (stereo unspecified)	?	nt	-17	16µM*	-64*	?
C=Cc1ccc(Cn2c(C(=O)O)c(CNCc3ccc(F)cc3)c3ccc(C)cc32)cc1	13µM*	18µM*	0	-107%	nt	?
COc1cc(CNc2ccc3[nH]c(=O)[nH]c3c2)cc(Br)c1OCc1ccc(F)cc1	?	?	33*!	-45%	13	?
COc1ccc(/C=N/NC(=O)c2nc(-c3ccccc3)n(-c3ccccc3)n2)cc1	2%	i	-8	-6%	-5	3%
CN1CCCC(CN(C)C(=O)c2cnn(-c3nccc(-c4ccccc4C(F)(F)F)n3)c2C2CC2)C1 (stereo unspecified)	nt	i	nt	nt	nt	nt
CC(C)(C)OC(=O)NCCCC[C@H](NC(=O)c1[nH]cnc1C(=O)Nc1ccc(Cl)cc1)C(=O)OC(C)(C)C	14µM*	?	-1	-35%	20	?
